Many of the other results were omitted from the sample, so hits are more common in it than they were.
TTR transcr act: increases transthyretin transcription; SH-SY5Y TTR promoter Gaussia luciferase, luminescence; 100% = recombinant luciferase protein wells; activation, % at 16.7 µM; actives 1.3% (n = 92,000); AID 1117267;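 active = activation above the mean of all tested compounds plus 3 SD, cut at about 9.5% in these data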;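 also: cells exposed to compounds for one day before reading; 0% = median of all test compound wells on the plate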
TTR inh HuH7: decreases TTR transcription in HuH7 cells in activator counter-screen; shares compounds with TTR transcr act; HuH7 TTR promoter-Gaussia luciferase reporter, luminescence; inhibition, % at 16.7 µM; actives 4% (n = 1,100); AID 1117279;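 active = average inhibition above the solvent-only control wells' mean plus 3 SD, cut at about 15% in these data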;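 also: 0% = cells with DMSO only and 100% = cells with inhibitor control FD; inhibitors lower well luminescence so higher value means more inhibition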
TTR up confirm: confirmation of human transthyretin transcription activators. shares compounds with TTR transcr act. SHSY5Y TTR promoter Gaussia luciferase, luminescence; 100% = purified Lucia enzyme wells, no cells. activation, % at 16.7 µM. 1,100 tested, under 10 active;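 active = mean activation above a set limit taken from the earlier primary screen, cut at about 11% in these data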;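 also: 0% = DMSO-treated cells and 100% = recombinant Lucia luciferase without cells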
An asterisk follows results filed as active.

SMILES	TTR transcr act	others
COC(=O)c1cc(OC)c(OC)cc1NC(=S)Nc1cccc(Cl)c1	17*
COc1ccc(-c2cc(C(F)(F)F)n3nc(C(=O)O)nc3n2)cc1	-1
CCOc1c(Br)cc(C(=O)N2CCCN(C)CC2)cc1OC	-1
CC(=O)N1CCN(c2cc(-c3ccco3)nc3cc(-c4ccccc4)nn23)CC1	-1
O=C1C(C23CC4CC(CC(C4)C2)C3)C(=O)N(c2ccccc2)N1c1ccccc1	51*	TTR inh HuH7=2;TTR up confirm=0
CC(C)C[C@H](NC1(C(=O)NC2CCCCC2)CCN(C)CC1)C(=O)NCC(c1ccccc1)c1ccccc1	-4
Cn1cnnc1SCc1ccccc1	18*	TTR inh HuH7=-11;TTR up confirm=0
O=C1CCC[C@H]2C[C@H](NCc3cccc(Cl)c3)CC[C@]23CCCN13	0
O=C(Nc1ccc(F)cc1)OCc1cn(Cc2cccc(F)c2)nn1	0
CCOC(=O)Cc1csc(NC(=O)CSc2nnc(-c3ccc(NS(=O)(=O)CC)cc3)o2)n1	-3
Cc1ccc(C)c(OCC(=O)O/N=C(\N)c2cccnc2)c1	1
COc1ccc(-n2cnnc2SCC(=O)NC2CCCc3ccccc32)cc1 (stereo not drawn)	2
Cc1ccccc1C(=O)n1ccc2ccc(-c3ccc4ccn(Cc5ccc(C#N)cc5)c4c3)cc21	1
CN(C)[C@H]1CCN(c2ccc3c(c2)OCCCN(C2CC2)S3(=O)=O)C1	0
CCOc1ccccc1NC(=O)C1CCCN1S(=O)(=O)c1ccc2c(c1)C(C)(C)C(=O)N2C (stereo not drawn)	12*	TTR inh HuH7=-15;TTR up confirm=0
Cc1ccc(S(=O)(=O)N(C)C[C@H]2Oc3ccc(NC(=O)C4CCCCC4)cc3C(=O)N([C@H](C)CO)C[C@H]2C)cc1	-1
CC(C)[C@H](NC(=O)[C@@H]1Cc2ccccc2CN1C(=O)OC(C)(C)C)C(=O)NCC1CCC(C(=O)O)CC1 (stereo partly drawn)	0
COc1ccc(-c2nc(NC(=O)Cn3c(=O)oc4ccccc43)sc2C)cc1	-2
CCOC(=O)c1ccccc1NC(=O)C=C(C)C	0
COC(=O)[C@]12C[C@H](CC(=O)NCCCN3CCCC3=O)C(=O)N(Cc3ccc(Cl)cc3Cl)C1=C[C@H](C1CCCC1)O[C@@H]2C	3
Cc1ccc(NCCC(=O)c2cccc([N+](=O)[O-])c2)c(C)c1	16*	TTR inh HuH7=-2;TTR up confirm=0
CC(OC(=O)COc1ccccc1)C(=O)NC1CCCC1 (stereo not drawn)	-1
COc1ccc(OC)c(NC(=O)O[C@@H]2CC[C@@]34CCCN3C(=O)CCC[C@H]4C2)c1	1
COc1ccc(C(=O)c2[nH]c(N)c(C(=O)c3ccccc3)c2-c2ccc(OC)c(OC)c2)cc1	-1
Cc1cc(N2CCC(C)CC2)nc(NCc2ccccc2)n1	-1
SMILES	TTR transcr act	others
CC(C)(C)NC(=O)C(c1ccco1)N(Cc1ccc(F)cc1)C(=O)c1snc(C(N)=O)c1N (stereo not drawn)	10*	TTR inh HuH7=1;TTR up confirm=0
Cc1cc(C)n(CC(=O)Nc2ccccc2)n1	0
CCNC(=O)COC(=O)c1cc(=O)[nH]c2ccccc12	0
Cc1ccc(CNC(=O)c2cccnc2)cc1	1
COc1cccc(S(=O)(=O)N(C)C[C@@H]2OCc3cn(nn3)CCCC(=O)N([C@@H](C)CO)C[C@H]2C)c1	11*	TTR inh HuH7=-8;TTR up confirm=1
C[C@H]1C2CC(OC(=O)NCc3ccc(Cl)cc3)C(C2)[C@H]2CCCCN21 (stereo partly drawn)	1
CCCC(C)C(=O)NC1CCCCN(Cc2ccc(C)cc2)C1=O (stereo not drawn)	-2
Cc1cccc(NC(=O)CCC(=O)N/N=C/c2ccco2)c1	9.7*	TTR inh HuH7=-15;TTR up confirm=0
CCOc1ncccc1C(=O)N(CCC(C)C)c1c(N)n(Cc2ccccc2)c(=O)[nH]c1=O	17*	TTR inh HuH7=-5;TTR up confirm=0
Cc1ccc(CN2CCCCC(NC(=O)c3cccc([N+](=O)[O-])c3)C2=O)cc1 (stereo not drawn)	0
COc1ccc(S(=O)(=O)NCC2CCCO2)cc1NC(=O)c1ccccc1F (stereo not drawn)	0
O=C(NCCN1CCOCC1)c1cc(-c2ccco2)on1	3
CN(C(=O)[C@@H](C1CC1)[C@@H](O)c1ccc2ccccc2c1)c1ccccc1	-1
Cc1cc(C(=O)NCCCN2CCOCC2)n(-c2ccccc2)n1	17*	TTR inh HuH7=-3;TTR up confirm=0
Cc1ccc(C(=O)CCC(=O)Nc2cc(C)ccn2)cc1	1
Cc1ccc(CN2CCCCC(NC(=O)c3ccc(COc4ccccc4)cc3)C2=O)cc1 (stereo not drawn)	-3
CCN(C(=O)CSc1nnc(-c2ccc(F)cc2)c2ccccc12)C1CCS(=O)(=O)C1 (stereo not drawn)	-1
COc1cc(C(=O)N2C[C@@H]3CCC[C@H]2C3)ccc1OC1CCN(C(C)=O)CC1	16*	TTR inh HuH7=-8;TTR up confirm=0
CCCCC#CC(CC)NCc1ccc(OC)cc1OC (stereo not drawn)	2
CCOc1ccc(S(=O)(=O)N2CCN(Cc3ccc4c(c3)OCO4)CC2)cc1OCC	-2
O=C(Cn1cnc2scc(-c3ccc(Br)cc3)c2c1=O)N1CCOCC1	2
Cc1ccccc1NC(=O)/C(=C\c1cccs1)NC(=O)c1ccco1	2
COc1ccc(Cn2cc(COC(=O)N3CCCC3)nn2)cc1	0
CC(C)(C)OC(=O)N1C(=O)[C@](OC(=O)c2ccccc2)(c2ccc(F)cc2)c2ccccc21	21*	TTR inh HuH7=4;TTR up confirm=-1
COc1cc2c(=O)n(CC3CCCO3)c(=O)n(CC(=O)Nc3cccc(Cl)c3)c2cc1OC (stereo not drawn)	10*	TTR inh HuH7=-27;TTR up confirm=0
SMILES	TTR transcr act	others
Cn1nc(CC(=O)NC2CCCCC2)c2ccccc2c1=O	10*	TTR inh HuH7=0;TTR up confirm=-1
COc1ccc(NC(=O)CSc2nc3ccccc3c(=O)n2CCCN2CCOCC2)c(OC)c1	2
CCCn1c(SCC(=O)N2CCc3ccccc32)nnc1-c1ccco1	-2
COc1ccc(/C=N/NC(=O)COc2cccc3cccnc23)cc1OC	-1
CCOc1ccccc1NC(=O)CCC(=O)Nc1ccccc1OCC	2
CSC1=NCCN1C(=O)Cc1ccc(-c2ccccc2)cc1	-1
CC1CCCN(c2cccc3c2S(=O)(=O)N([C@H](C)c2ccccc2)C[C@@H](COCc2ccccc2)O3)C1 (stereo partly drawn)	-3
Cc1ccccc1CN1CCCCC(NC(=O)c2c(F)cccc2F)C1=O (stereo not drawn)	3
COC(=O)[C@]12CCCCC=C1N(Cc1ccc(OC)cc1)C(=O)[C@@H]2CC(=O)N1CCOCC1	1
O=S(=O)(Nc1ccc2c(c1)OCO2)c1ccccc1	0
c1ccc(CN2CCN(c3ncnc4sccc34)CC2)cc1	-5
O=C(Cc1cc(=O)[nH][nH]1)N/N=C/c1ccccc1Cl	7
CCC1CCc2sc(C(=O)Nc3cc(S(=O)(=O)N4CCOCC4)ccc3OC)cc2C1 (stereo not drawn)	0
Cc1cc(C)cc(C(=O)N2CCC(CCC(=O)NC3CC3)CC2)c1	0
COc1cc(OC)cc(C(=O)N2CCN(C3CCCCC3)CC2)c1	6
C[C@H]1C2CC(OC(=O)Nc3ccccc3C(F)(F)F)C(C2)[C@H]2CCCCN21 (stereo partly drawn)	0
CCCCN1C[C@@H]2CSCCS(=O)(=O)N2C1=O	0
CCN1C(=O)c2cccc3c(NC(=O)c4ccc(S(=O)(=O)N(C)C)cc4)ccc1c23	9.9*	TTR inh HuH7=-12;TTR up confirm=2

Assay outcomes deposited in PubChem by The Scripps Research Institute Molecular Screening Center.
